From PubChem BioAssay (NCI)
Compounds without any hit were thinned out: in the full panel of roughly 79,000, 15% have a hit. Active and inactive are the calls of the source. Rule as the data show it: active = growth inhibition above about 70%; inactive = the rest.

Key:
[1] = NCI Yeast Anticancer Drug Screen. Data for the wt1 strain (AID 149);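 also: 0% = growth of vehicle-treated wt1 cultures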; conditions: S. cerevisiae wt1 strain (SPY 50644) growth inhibition, hits give high values
Procedure, shortened: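 Each compound is tested on wt1 yeast and the loss of growth versus vehicle gives the inhibition value.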

[2] = NCI Yeast Anticancer Drug Screen. Data for the rad50EPP+ strain (AID 151);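 also: 0% = growth of vehicle-treated control cultures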; conditions: S. cerevisiae rad50 mutant strain, hits give high values
Procedure, shortened: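 One strain with a rad50 alteration (rad50EPP+) was compound-treated, its growth then compared to that of vehicle controls.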

[3] = NCI Yeast Anticancer Drug Screen. Data for the mgt1 strain (AID 153); conditions: S. cerevisiae mgt1 mutant growth inhibition, hits give high values
Procedure, shortened: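 After exposure of the mgt1 yeast mutant to compound, growth was measured and reported as inhibition compared with vehicle controls.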

[4] = NCI Yeast Anticancer Drug Screen. Data for the rad50 strain (AID 155);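 also: 0% = growth of vehicle-only cultures of the same strain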; conditions: S. cerevisiae rad50 strain growth inhibition, hits give high values
Procedure, shortened: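 Vehicle-treated cultures provide the reference for the growth inhibition reported for compound-exposed, repair-deficient yeast.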

[5] = NCI Yeast Anticancer Drug Screen. Data for the mec2-1 strain (AID 157); conditions: S. cerevisiae mec2-1 strain, hits give high values
Procedure, shortened: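 Test agents were screened against the mec2-1 yeast strain, with defined DNA repair or cell cycle alteration. Growth was scored as inhibition against vehicle-only controls.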

[6] = NCI Yeast Anticancer Drug Screen. Data for the rad14 strain (AID 159);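 also: 0% = growth of vehicle-treated control cultures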; conditions: S. cerevisiae rad14 strain growth inhibition, hits give high values
Procedure, shortened: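 Inhibition of growth is reported for a repair-deficient yeast mutant following compound treatment, calculated relative to cultures that received vehicle.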

[7] = NCI Yeast Anticancer Drug Screen. Data for the sgs1 mgt1 strain (AID 161);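 also: 0% = growth of cultures given vehicle only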; conditions: S. cerevisiae sgs1 mgt1 strain, hits give high values
Procedure, shortened: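 Read-out: growth inhibition vs vehicle controls. Cells: mutant yeast strain deficient in DNA damage repair.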

[8] = NCI Yeast Anticancer Drug Screen. Data for the CLN2oe strain (AID 163);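 also: 0% = growth of vehicle-only control cultures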; conditions: S. cerevisiae CLN2oe strain, hits give high values
Procedure, shortened: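 Here, growth inhibition in a cell-cycle-altered yeast strain after compound exposure was quantified against vehicle control growth.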

[9] = NCI Yeast Anticancer Drug Screen. Data for the cln2 rad14 strain (AID 165);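 also: 0% = growth equal to vehicle treated cultures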; conditions: S. cerevisiae cln2 rad14 strain, hits give high values
Procedure, shortened: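 Growth of compound-exposed yeast (cln2 rad14 genotype) measured and expressed as inhibition relative to vehicle.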

[10] = NCI Yeast Anticancer Drug Screen. Data for the bub3 strain (AID 167); conditions: S. cerevisiae bub3 mutant strain, hits give high values
Procedure, shortened: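 Mutant yeast screening strain plus compound; vehicle-treated cultures serve as the 0% inhibition reference.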

[11] = NCI Yeast Anticancer Drug Screen. Data for the wt2 strain (AID 169); conditions: S. cerevisiae wt2 strain growth inhibition, hits give high values
Procedure, shortened: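 Genetically defined yeast strains from a DNA-repair/cell-cycle panel were used. Compound-exposed yeast growth was measured, and the inhibition was calculated relative to vehicle treatment.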

[12] = NCI Yeast Anticancer Drug Screen. Data for the mlh1 strain (AID 171);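 also: 0% = growth of vehicle-treated control cultures of the same strain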; conditions: S. cerevisiae mlh1 strain growth inhibition, hits give high values
Procedure, shortened: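 Here the genetically defined yeast mutant is grown with each compound, and the extent to which its growth falls below that of vehicle-exposed cells is reported.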

[13] = NCI Yeast Anticancer Drug Screen. Data for the sgs1 strain (AID 173);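 also: 0% = growth of vehicle-only control cultures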; conditions: S. cerevisiae sgs1 mutant, hits give high values
Procedure, shortened: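 Relative growth inhibition, referenced to vehicle, was determined in a yeast strain with a defined alteration affecting DNA damage repair or cell cycle control after compound exposure.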

[14] = NCI Yeast Anticancer Drug Screen. Data for the mlh1 rad18 strain (AID 175); conditions: S. cerevisiae mlh1 rad18 strain growth inhibition, hits give high values
Procedure, shortened: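 In this whole-cell yeast screen, a strain with altered DNA damage repair is challenged with compound, and its growth is measured against matched vehicle-treated controls.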

[15] = NCI Yeast Anticancer Drug Screen. Data for the rad18 strain (AID 177); conditions: S. cerevisiae rad18 mutant growth inhibition, hits give high values
Procedure, shortened: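 Screen uses a yeast strain with a defined lesion in DNA damage repair; compound effect is read as loss of growth compared to untreated vehicle cultures.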

[16] = at 5.0 µM (retest, dose inferred, filed as 0.5)
[17] = at 50.0 µM (retest, dose inferred, filed as 5.0)

Measured: growth inhibition

CO[C@@]12[C@H](COC(N)=O)C3=C(C(=O)C(C)=C(N)C3=O)N1C[C@@H]1N[C@@H]12
inactive: [1]; at 1.2 µM 1% | [1]; at 3.7 µM 2% | [1]; at 11.0 µM 9% | [1]; at 33.0 µM 30% | [1]; at 100.0 µM 62% | [2]; at 1.2 µM -4% | [2]; at 3.7 µM 5% | [2]; at 11.0 µM 25% | [2]; at 33.0 µM 63% | [3]; at 1.2 µM -2% | [3]; at 3.7 µM 2% | [3]; at 11.0 µM 11% | [3]; at 33.0 µM 33% | [4]; at 1.2 µM 1% | [4]; at 3.7 µM 14% | [4]; [16] 23% | [4]; at 11.0 µM 38% | [4]; at 50.0 µM 65.3% | [5]; at 1.2 µM 1% | [5]; at 3.7 µM 13% | [5]; [16] 25% | [5]; at 11.0 µM 29% | [5]; at 50.0 µM 63.9% | [6]; at 1.2 µM 6% | [6]; at 3.7 µM 17% | [6]; at 11.0 µM 39% | [7]; [16] 22% | [7]; [17] 68% | [7]; at 50.0 µM 50.8% | [8]; at 1.2 µM -3% | [8]; at 3.7 µM 0% | [8]; at 11.0 µM 7% | [8]; at 33.0 µM 38% | [9]; [16] 7% | [9]; [17] 57% | [9]; at 50.0 µM 48.8% | [10]; at 1.2 µM 1% | [10]; at 3.7 µM 3% | [10]; [16] 29% | [10]; at 11.0 µM 7% | [10]; at 33.0 µM 26% | [10]; [17] 49% | [10]; at 50.0 µM 25.4% | [10]; at 100.0 µM 67% | [11]; at 1.2 µM -1% | [11]; at 3.7 µM 4% | [11]; at 11.0 µM 15% | [11]; at 33.0 µM 51% | [12]; at 1.2 µM 1% | [12]; at 3.7 µM 7% | [12]; at 11.0 µM 21% | [12]; at 33.0 µM 55% | [13]; at 1.2 µM 3% | [13]; at 3.7 µM 11% | [13]; at 11.0 µM 36% | [15]; at 1.2 µM 20% | [15]; at 3.7 µM 60%
active: [2]; at 100.0 µM 83% | [3]; at 100.0 µM 79% | [4]; at 33.0 µM 76% | [4]; [17] 72% | [4]; at 100.0 µM 91% | [5]; at 33.0 µM 74% | [5]; [17] 80% | [5]; at 100.0 µM 91% | [6]; at 33.0 µM 76% | [6]; at 100.0 µM 89% | [8]; at 100.0 µM 85% | [11]; at 100.0 µM 86% | [12]; at 100.0 µM 84% | [13]; at 33.0 µM 71% | [13]; at 100.0 µM 90% | [14]; [16] 72% | [14]; [17] 92% | [14]; at 50.0 µM 71.7% | [15]; at 11.0 µM 84% | [15]; at 33.0 µM 93% | [15]; at 100.0 µM 94%

COC(=O)c1oc([N+](=O)[O-])c(Cl)c1Cl
active: [1]; at 33.0 µM 89% | [1]; at 100.0 µM 99% | [2]; at 1.2 µM 95% | [2]; at 3.7 µM 93% | [2]; at 11.0 µM 93% | [2]; at 33.0 µM 98% | [2]; at 100.0 µM 98% | [4]; at 1.2 µM 95% | [4]; at 3.7 µM 79% | [4]; at 11.0 µM 86% | [4]; at 33.0 µM 96% | [4]; [17] 99% | [4]; at 50.0 µM 97% | [4]; at 100.0 µM 98% | [5]; at 1.2 µM 94% | [5]; at 3.7 µM 70% | [5]; at 11.0 µM 73% | [5]; at 33.0 µM 99% | [5]; [17] 100% | [5]; at 50.0 µM 99.7% | [5]; at 100.0 µM 99% | [7]; [17] 99% | [7]; at 50.0 µM 99% | [8]; at 1.2 µM 98% | [8]; at 11.0 µM 79% | [8]; at 33.0 µM 92% | [8]; at 100.0 µM 99% | [9]; [17] 99% | [9]; at 50.0 µM 98.5% | [10]; at 1.2 µM 71% | [10]; at 33.0 µM 97% | [10]; [17] 100% | [10]; at 50.0 µM 99.2% | [10]; at 100.0 µM 98% | [11]; at 11.0 µM 74% | [11]; at 33.0 µM 99% | [11]; at 100.0 µM 99% | [13]; at 1.2 µM 82% | [13]; at 11.0 µM 78% | [13]; at 33.0 µM 96% | [13]; at 100.0 µM 96% | [14]; [17] 99% | [14]; at 50.0 µM 99.5% | [15]; at 1.2 µM 93% | [15]; at 3.7 µM 92% | [15]; at 11.0 µM 89% | [15]; at 33.0 µM 98% | [15]; at 100.0 µM 99%
inactive: [1]; at 1.2 µM 26% | [1]; at 3.7 µM 22% | [1]; at 11.0 µM 39% | [4]; [16] 21% | [5]; [16] 35% | [7]; [16] 36% | [8]; at 3.7 µM 45% | [9]; [16] 10% | [10]; at 3.7 µM 41% | [10]; [16] 47% | [10]; at 11.0 µM 34% | [11]; at 1.2 µM 64% | [11]; at 3.7 µM 51% | [13]; at 3.7 µM 57% | [14]; [16] 58%
